From PubChem BioAssay (NCATS)
Results filed as inconclusive are left out. Calls of active or inactive are those of the source. Unless noted, calls follow the shape of the dose curve; as a rule, active = well fitted curve in the direction sought with a large enough effect; inconclusive = small, poorly fitted or top-dose-only effect, or another doubt; inactive = no such curve, though single readings can be large; an effect the other way counts as inactive or inconclusive.

How the values were obtained:
[1] = S16 Schwann cell viability assay (CellTiter-Glo assay) (AID 624031);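 also: cellular ATP luminescence as a viability measure; plate controls were DMSO-treated cells for no effect and cell-free wells for full effect; nearly all actives have a fitted effect of over 70% in size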
Method in brief: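 CellTiter-Glo ATP luminescence counter-screen in untransfected S16 rat Schwann cells, 24h compound exposure at 37 degree Celsius after overnight seeding (500-750 cells/well); response scaled between cell-free wells and DMSO (0% activity), curves classed by r2 and magnitude.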

[2] = S16 Schwann cell PMP22 intronic element firefly luciferase assay (AID 624032);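 also: plate controls were DMSO for no effect and PTC124 positive control mean for full effect; nearly all actives have a fitted effect of over 30% in size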
Method in brief: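 Luciferase reporter of PMP22 intronic-element expression in stably transfected S16 rat Schwann cells, read by ONE-Glo luminescence after 24 h compound exposure at 37 C. Activity scaled between DMSO (0%) and positive-control PTC124; concentration-effect curves quality-classified.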

[3] = S16 Schwann cell PMP22 intronic element beta-lactamase assay (AID 624044; calls by dose curve;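 also: 0% = DMSO and -100% = potassium clavulanate positive control; nearly all actives have a fitted effect of over 15% in size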)
Method in brief: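 Rat S16 Schwann cells with beta-Lac driven by a PMP22 intronic element, compound-treated 24 h at 37 °C. LiveBLAzer FRET B/G read: 460 nm normalized to potassium clavulanate vs DMSO; 535 nm FRET as viability; concentration-effect curves classified.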

7G8 = experiment: qHTS profiling for inhibitors of Plasmodium falciparum proliferation (AID 504749); also: nearly all actives have a fitted effect of over 60% in size; also: potency is read from the fitted curve at half-maximal effect;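 as to activity, negative = inhibition: 0% = DMSO vehicle and full inhibition = artemisinin control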; settings: P. falciparum in erythrocytes, SYBR Green DNA, 72 h; series mostly up to 28.7 µM
Method in brief: (§1)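 Infected RBCs, 0.3% parasitemia/2.5% Hct final; cpd 72 h, 37 C, 5% CO2; lysis buffer with saponin/triton/SYBR Green I, o/n RT dark; FI 485/535; norm. to artemisinin (0.29 uM) and DMSO.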

CP215 = experiment: as above; settings: P. falciparum in erythrocytes, SYBR Green DNA, 72 h; series mostly up to 28.7 µM
Method in brief: as §1

CP291 = experiment: as above; settings: P. falciparum in erythrocytes, SYBR Green DNA, 72 h; series mostly up to 28.7 µM
Method in brief: as §1

CP297 = experiment: as above; settings: P. falciparum in erythrocytes, SYBR Green DNA, 72 h; series mostly up to 28.7 µM
Method in brief: as §1

CP335 = experiment: as above; settings: P. falciparum in erythrocytes, SYBR Green DNA, 72 h; series mostly up to 28.7 µM
Method in brief: as §1

Dd2 = experiment: as above; settings: P. falciparum in erythrocytes, SYBR Green DNA, 72 h; series mostly up to 28.7 µM
Method in brief: as §1

GB4 = experiment: as above; settings: P. falciparum in erythrocytes, SYBR Green DNA, 72 h; series mostly up to 28.7 µM
Method in brief: as §1

[4] = molecular target: Ubiquitin carboxyl-terminal hydrolase 1 (Homo sapiens) (UniProt O94782); experiment: Inhibitors of USP1/UAF1: Pilot qHTS (AID 504865);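 also: rhodamine fluorescence freed from ubiquitin-rhodamine substrate followed over time; top concentration of the series differs between compounds; % is scaled to controls: 0 for no effect and ±100 for the full control effect; nearly all actives have a fitted effect of over 35% in size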
Method in brief: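 In 50mM HEPES pH 7.8 containing 0.5mM EDTA, 1mM TCEP, 0.1 mg/ml BSA and 0.01% Tween-20, 1nM USP1/UAF1 is exposed to compound for 15 min, then Ub-Rho (150nM final) is added and fluorescence is read over time.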

[5] = qHTS profiling for inhibitors of Plasmodium falciparum proliferation (AID 504749); also: nearly all actives have a fitted effect of over 60% in size; also: potency is read from the fitted curve at half-maximal effect;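 as to activity, negative = inhibition: 0% = DMSO vehicle and full inhibition = artemisinin control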; settings: P. falciparum in erythrocytes, SYBR Green DNA, 72 h, at 28.7 µM (top of the series)
Method in brief: as §1

AS120 = experiment: as above; settings: P. falciparum in erythrocytes, SYBR Green DNA, 72 h; series mostly up to 28.7 µM
Method in brief: as §1

ATS189 = experiment: as above; settings: P. falciparum in erythrocytes, SYBR Green DNA, 72 h; series mostly up to 28.7 µM
Method in brief: as §1

CP237 = experiment: as above; settings: P. falciparum in erythrocytes, SYBR Green DNA, 72 h; series mostly up to 28.7 µM
Method in brief: as §1

CP247 = experiment: as above; settings: P. falciparum in erythrocytes, SYBR Green DNA, 72 h; series mostly up to 28.7 µM
Method in brief: as §1

CP265 = experiment: as above; settings: P. falciparum in erythrocytes, SYBR Green DNA, 72 h; series mostly up to 28.7 µM
Method in brief: as §1

HB3 = experiment: as above; settings: P. falciparum in erythrocytes, SYBR Green DNA, 72 h; series mostly up to 28.7 µM
Method in brief: as §1

TAB109 = experiment: as above; settings: P. falciparum in erythrocytes, SYBR Green DNA, 72 h; series mostly up to 28.7 µM
Method in brief: as §1

W2 = experiment: as above; settings: P. falciparum in erythrocytes, SYBR Green DNA, 72 h; series mostly up to 28.7 µM
Method in brief: as §1

Chain of Ubiquitin carboxyl-terminal hydrolase 1 (Homo sapiens) (O94782 whole entry, looked up): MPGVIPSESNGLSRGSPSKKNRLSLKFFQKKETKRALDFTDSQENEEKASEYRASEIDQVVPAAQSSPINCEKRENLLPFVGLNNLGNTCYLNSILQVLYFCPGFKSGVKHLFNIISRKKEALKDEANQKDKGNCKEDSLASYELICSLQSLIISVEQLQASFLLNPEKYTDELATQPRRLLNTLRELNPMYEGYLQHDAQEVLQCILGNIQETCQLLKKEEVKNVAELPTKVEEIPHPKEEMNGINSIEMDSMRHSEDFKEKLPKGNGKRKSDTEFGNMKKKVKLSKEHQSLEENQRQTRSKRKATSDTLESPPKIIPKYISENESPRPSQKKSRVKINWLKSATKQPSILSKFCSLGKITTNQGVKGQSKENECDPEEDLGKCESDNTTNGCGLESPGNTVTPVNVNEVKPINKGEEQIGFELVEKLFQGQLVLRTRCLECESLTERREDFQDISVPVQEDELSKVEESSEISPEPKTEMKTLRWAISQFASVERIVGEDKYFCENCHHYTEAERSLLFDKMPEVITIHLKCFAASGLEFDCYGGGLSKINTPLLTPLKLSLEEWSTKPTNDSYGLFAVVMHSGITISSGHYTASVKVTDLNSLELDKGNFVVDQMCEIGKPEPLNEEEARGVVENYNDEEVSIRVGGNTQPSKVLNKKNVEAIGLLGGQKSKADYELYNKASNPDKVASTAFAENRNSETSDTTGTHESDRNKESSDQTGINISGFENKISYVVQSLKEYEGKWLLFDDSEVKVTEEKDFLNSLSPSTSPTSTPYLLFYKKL

C=C1CC[C@H](O)C/C1=C/C=C1\CCC[C@]2(C)[C@@H]([C@H](C)CCCC(C)C)CC[C@@H]12
inactive: Potency [1] | Potency [2] | outcome [3] | Potency (CP215) | Potency (CP291) | Potency (CP297) | Potency (CP335) | Potency (GB4)
active: Potency (7G8) 11.2 µM | Potency (Dd2) 12.6 µM

Oc1cc2c(cc1O)[C@H]1c3ccc(O)c(O)c3OC[C@@]1(O)C2
inactive: Potency [4]

Cc1c(C(=O)O)c(O)cc2c1C(=O)c1c(O)c([C@H]3O[C@H](CO)[C@@H](O)[C@H](O)[C@H]3O)c(O)c(O)c1C2=O
inactive: outcome [3] | activity, negative = inhibition ([5]; parasite line A) 5.98% | activity, negative = inhibition ([5]; parasite line B) 13.4% | Potency (7G8) | Potency (AS120) | Potency (ATS189) | Potency (CP215) | Potency (CP237) | Potency (CP247) | Potency (CP265) | Potency (CP291) | Potency (CP297) | Potency (CP335) | Potency (Dd2) | Potency (GB4) | Potency (HB3) | Potency (TAB109) | Potency (W2)
